Source: the supplement of paper PMC11732987, “Enantioselective OTUD7B fragment discovery through chemoproteomics screening and high-throughput optimisation” (Communications Chemistry, 2025)

How the values were obtained:
Test in all cases: log2 ratio of Biotin-Ahx-Ub-VS probe labelling (fragment/DMSO); higher = less target engagement (more negative = stronger competition), active = hit call of the paper (q ≤ 0.05, log2 ratio ≤ -1)
Settings in all cases: compound concentration: 200 uM; treatment time: 3 h
USP19 = target: T1, USP19 (UniProt O94966)
T1 sequence (whole entry): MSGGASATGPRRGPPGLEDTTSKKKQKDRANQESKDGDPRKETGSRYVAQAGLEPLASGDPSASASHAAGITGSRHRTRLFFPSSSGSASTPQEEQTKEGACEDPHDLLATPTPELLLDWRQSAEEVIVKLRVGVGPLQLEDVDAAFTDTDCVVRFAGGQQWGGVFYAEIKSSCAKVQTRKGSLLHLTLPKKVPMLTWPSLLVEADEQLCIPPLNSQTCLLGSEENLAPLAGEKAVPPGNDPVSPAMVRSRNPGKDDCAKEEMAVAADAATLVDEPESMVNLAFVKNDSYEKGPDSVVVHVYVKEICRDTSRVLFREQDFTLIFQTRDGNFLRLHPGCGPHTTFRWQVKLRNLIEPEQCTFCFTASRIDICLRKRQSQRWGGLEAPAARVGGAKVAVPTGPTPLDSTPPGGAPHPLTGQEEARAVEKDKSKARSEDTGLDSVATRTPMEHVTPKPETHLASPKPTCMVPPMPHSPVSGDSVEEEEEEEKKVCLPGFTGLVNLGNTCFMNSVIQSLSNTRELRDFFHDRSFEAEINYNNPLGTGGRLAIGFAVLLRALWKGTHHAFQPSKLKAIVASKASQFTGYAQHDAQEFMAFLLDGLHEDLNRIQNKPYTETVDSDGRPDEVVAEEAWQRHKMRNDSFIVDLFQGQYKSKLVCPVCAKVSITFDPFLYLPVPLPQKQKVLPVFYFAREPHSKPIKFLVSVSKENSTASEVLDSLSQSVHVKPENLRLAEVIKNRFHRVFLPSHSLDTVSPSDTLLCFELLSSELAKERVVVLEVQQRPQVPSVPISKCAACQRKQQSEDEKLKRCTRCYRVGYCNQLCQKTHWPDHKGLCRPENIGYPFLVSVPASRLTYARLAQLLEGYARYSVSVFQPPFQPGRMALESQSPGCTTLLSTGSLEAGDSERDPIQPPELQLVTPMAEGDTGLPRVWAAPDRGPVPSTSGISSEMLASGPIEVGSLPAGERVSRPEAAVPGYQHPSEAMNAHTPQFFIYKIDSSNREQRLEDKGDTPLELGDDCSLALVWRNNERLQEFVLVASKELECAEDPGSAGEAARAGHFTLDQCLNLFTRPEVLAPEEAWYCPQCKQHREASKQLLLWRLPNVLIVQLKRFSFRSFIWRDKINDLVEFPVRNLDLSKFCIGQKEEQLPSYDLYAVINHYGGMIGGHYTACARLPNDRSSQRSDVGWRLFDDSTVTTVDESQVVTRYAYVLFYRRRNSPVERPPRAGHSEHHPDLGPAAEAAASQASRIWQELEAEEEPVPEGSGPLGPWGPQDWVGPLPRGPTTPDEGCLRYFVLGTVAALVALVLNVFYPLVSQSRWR
Method in brief: (§1)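 HEK293T lysate, 495 µg per sample in Tris/CHAPS/IGEPAL buffer with protease inhibitors, was treated in triplicate with fragment at 200 µM or vehicle for 3 h and then with Biotin-Ahx-Ub-VS at 0.5 µM final for 1 h. Labelled DUBs were NeutrAvidin-enriched, digested with LysC and trypsin, and run by diaPASEF LC-MS/MS. Spectronaut label-free quantities were global-median-normalised, and values are average log2 fragment/vehicle ratios by unpaired t-test on proteins with ≥2 unique peptides.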

USP22 = target: T2, USP22 (UniProt Q9UPT9)
T2 sequence (whole entry): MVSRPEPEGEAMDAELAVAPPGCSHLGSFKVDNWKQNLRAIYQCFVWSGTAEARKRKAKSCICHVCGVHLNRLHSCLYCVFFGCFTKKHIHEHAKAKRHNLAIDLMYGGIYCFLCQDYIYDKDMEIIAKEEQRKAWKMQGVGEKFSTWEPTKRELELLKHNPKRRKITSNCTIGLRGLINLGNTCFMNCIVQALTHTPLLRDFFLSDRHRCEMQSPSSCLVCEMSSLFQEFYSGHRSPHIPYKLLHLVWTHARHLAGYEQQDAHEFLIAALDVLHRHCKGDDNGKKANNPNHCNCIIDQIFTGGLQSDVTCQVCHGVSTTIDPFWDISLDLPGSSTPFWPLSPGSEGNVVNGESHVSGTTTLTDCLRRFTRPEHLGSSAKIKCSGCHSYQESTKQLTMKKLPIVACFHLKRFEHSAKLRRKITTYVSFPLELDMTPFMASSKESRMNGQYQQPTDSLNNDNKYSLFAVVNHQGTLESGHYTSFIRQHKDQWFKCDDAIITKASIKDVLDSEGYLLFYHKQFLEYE
Method in brief: as §1

USP24 = USP24 (UniProt Q9UPU5)
Chain of USP24 (Q9UPU5 whole entry): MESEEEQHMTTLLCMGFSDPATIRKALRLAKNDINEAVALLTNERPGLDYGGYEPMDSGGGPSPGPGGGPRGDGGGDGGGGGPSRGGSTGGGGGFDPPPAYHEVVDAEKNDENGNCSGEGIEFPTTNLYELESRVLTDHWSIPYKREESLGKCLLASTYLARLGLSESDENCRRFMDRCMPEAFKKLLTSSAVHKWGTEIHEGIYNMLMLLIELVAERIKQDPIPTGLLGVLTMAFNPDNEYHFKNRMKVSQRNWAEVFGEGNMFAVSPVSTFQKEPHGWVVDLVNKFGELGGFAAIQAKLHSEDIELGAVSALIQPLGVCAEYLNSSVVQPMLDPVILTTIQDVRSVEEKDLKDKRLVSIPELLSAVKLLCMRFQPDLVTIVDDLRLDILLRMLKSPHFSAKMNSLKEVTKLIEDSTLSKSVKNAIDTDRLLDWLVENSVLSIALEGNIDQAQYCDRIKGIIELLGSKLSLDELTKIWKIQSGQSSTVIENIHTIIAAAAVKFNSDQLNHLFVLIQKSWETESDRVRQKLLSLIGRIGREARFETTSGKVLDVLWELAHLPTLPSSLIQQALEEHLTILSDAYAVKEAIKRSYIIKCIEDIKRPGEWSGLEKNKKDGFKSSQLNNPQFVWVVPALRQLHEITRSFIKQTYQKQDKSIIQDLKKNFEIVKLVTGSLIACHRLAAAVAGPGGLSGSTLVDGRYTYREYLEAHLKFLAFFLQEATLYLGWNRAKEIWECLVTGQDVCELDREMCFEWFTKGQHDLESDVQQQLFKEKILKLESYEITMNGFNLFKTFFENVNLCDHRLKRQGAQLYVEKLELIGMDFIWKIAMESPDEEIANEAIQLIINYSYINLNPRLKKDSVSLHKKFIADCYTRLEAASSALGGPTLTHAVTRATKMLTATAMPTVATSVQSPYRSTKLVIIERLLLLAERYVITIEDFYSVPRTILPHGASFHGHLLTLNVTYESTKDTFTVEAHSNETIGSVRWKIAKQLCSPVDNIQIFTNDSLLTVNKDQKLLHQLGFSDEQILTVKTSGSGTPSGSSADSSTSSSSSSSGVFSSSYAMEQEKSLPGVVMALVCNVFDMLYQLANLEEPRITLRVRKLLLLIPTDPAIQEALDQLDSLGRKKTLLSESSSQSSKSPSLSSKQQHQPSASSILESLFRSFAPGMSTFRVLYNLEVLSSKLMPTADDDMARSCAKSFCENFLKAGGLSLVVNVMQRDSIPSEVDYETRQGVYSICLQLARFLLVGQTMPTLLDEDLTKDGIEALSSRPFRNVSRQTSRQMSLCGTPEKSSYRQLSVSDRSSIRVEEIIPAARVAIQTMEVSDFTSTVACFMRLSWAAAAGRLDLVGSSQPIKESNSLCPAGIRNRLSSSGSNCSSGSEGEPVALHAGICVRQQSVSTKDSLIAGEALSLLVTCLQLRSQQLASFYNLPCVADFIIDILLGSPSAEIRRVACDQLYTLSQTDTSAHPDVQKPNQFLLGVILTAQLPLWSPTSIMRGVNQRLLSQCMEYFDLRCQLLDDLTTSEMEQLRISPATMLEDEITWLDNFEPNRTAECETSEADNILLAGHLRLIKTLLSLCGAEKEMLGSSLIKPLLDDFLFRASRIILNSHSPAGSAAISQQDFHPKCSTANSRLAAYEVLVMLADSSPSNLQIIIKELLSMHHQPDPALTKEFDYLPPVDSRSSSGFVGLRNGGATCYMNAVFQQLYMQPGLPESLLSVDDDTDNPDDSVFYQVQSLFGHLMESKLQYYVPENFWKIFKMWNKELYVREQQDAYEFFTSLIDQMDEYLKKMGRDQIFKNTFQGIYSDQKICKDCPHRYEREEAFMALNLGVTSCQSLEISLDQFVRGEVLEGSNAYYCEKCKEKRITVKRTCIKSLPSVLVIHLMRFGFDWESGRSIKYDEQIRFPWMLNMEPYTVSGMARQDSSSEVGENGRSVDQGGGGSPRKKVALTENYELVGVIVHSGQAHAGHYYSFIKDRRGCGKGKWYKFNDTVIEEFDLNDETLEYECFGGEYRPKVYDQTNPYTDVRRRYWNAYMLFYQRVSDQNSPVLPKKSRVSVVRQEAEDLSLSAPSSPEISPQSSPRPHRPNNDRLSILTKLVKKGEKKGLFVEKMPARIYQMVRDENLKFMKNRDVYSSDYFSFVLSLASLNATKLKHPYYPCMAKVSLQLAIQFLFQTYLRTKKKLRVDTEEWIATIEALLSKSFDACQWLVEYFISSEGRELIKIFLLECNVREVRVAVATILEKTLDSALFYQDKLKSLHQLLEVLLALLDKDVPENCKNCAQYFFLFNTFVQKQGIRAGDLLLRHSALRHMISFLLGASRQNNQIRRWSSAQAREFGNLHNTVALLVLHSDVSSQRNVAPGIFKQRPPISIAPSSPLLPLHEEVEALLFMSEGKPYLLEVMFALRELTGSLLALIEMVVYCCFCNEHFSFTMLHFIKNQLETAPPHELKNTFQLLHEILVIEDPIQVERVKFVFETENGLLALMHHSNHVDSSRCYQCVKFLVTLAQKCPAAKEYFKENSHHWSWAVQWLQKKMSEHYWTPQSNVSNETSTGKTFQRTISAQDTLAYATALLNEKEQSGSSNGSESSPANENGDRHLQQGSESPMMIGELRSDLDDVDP
Method in brief: as §1

USP25 = target: T3, USP25 (UniProt Q9UHP3)
T3 sequence (whole entry): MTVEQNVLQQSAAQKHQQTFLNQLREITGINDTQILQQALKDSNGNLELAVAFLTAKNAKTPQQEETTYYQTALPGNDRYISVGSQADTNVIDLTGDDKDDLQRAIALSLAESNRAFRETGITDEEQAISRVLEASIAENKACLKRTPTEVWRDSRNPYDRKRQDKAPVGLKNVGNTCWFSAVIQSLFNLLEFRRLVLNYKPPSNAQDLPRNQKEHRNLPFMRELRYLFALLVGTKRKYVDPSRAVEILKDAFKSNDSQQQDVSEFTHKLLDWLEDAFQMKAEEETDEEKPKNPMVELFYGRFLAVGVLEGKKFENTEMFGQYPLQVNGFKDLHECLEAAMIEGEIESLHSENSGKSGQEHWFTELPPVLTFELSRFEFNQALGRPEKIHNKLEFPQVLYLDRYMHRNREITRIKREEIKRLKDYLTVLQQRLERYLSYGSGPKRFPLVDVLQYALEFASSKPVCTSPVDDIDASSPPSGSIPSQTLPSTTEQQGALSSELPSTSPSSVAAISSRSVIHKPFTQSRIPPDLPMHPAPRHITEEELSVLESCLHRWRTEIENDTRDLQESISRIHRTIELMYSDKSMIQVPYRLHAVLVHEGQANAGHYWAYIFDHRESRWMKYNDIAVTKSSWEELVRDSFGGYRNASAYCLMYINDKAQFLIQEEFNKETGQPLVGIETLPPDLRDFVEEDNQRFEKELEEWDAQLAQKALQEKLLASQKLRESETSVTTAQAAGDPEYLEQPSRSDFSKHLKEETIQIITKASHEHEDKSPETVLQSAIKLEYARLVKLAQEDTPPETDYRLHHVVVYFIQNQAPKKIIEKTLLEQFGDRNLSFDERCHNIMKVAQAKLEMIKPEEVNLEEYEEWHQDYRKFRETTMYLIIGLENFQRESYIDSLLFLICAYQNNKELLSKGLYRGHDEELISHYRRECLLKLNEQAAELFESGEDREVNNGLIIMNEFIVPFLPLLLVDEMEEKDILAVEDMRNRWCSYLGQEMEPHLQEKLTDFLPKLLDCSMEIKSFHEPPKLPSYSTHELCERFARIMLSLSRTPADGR
Method in brief: as §1

USP28 = target: T4, USP28 (UniProt Q96RU2)
T4 sequence (whole entry): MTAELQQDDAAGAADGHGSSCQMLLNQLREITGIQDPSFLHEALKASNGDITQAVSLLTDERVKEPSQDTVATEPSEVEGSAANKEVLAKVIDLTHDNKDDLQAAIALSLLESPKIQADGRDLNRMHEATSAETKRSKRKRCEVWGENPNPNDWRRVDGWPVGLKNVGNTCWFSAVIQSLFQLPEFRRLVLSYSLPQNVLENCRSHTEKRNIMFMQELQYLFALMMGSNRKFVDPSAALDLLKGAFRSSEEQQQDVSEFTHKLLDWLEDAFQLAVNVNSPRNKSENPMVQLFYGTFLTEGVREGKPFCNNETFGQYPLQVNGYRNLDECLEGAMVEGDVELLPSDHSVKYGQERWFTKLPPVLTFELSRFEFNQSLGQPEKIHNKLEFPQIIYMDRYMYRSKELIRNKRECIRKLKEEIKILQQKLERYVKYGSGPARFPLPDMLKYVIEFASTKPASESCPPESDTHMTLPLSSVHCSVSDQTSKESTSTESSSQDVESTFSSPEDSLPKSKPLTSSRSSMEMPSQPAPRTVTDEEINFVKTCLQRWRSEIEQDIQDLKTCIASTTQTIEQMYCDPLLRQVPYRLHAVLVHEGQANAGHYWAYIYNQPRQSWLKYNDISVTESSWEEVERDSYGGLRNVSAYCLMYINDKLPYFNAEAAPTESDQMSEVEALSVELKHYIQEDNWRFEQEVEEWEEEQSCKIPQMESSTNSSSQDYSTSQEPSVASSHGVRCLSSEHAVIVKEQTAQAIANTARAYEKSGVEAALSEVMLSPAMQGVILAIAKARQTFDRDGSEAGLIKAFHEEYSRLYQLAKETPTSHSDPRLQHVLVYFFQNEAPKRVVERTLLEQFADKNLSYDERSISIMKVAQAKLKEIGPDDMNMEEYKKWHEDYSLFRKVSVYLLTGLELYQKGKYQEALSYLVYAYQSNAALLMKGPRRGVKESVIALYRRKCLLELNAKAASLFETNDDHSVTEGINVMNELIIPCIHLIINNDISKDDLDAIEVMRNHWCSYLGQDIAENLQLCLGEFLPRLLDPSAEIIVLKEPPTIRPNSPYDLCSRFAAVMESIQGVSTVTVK
Method in brief: as §1

Measured: log2 ratio of Biotin-Ahx-Ub-VS probe labelling

Cl.O=C(CCl)NCCc1ncc(F)cc1F
inactive: USP19 -0.108 | USP22 -0.0071 | USP24 -0.335 | USP25 -0.361 | USP28 -0.502
